Test results as given in PubChem BioAssay AID1159580 (chemical genetic matrix, 2015).
Screen size: about 5,500 compounds; about 2,000 (36%) were called active. Roughly 18% stayed inconclusive and do not appear here. Cut-off read from the data, not from the text of the source: active = normalized growth mostly below about 0.91 (no sharp cut-off); inconclusive = no clear call, values can overlap the other calls; inactive = mostly above about 0.92. Some of the results follow.

Test: chemical genetic growth profiling, strain panel (AID 1159580);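 note: tested at 20 µM; growth read once vehicle control cultures reached saturation at 30 °C; 1 = growth at the plate median or of vehicle wells; lower values mean less growth of the strain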
Conditions: S. cerevisiae deletion strains, growth OD

Measured: normalized growth

O=S(=O)(c1cc(Cl)ccc1Cl)N1CCc2ccccc2C1
inactive: locus YAR019C, strain CDC15, active compounds read low 0.98 | locus YBL105C, strain PKC1, active compounds read low 0.977 | locus YBR135W, strain CKS1, active compounds read low 0.971 | locus YBR136W, strain MEC1, active compounds read low 0.983 | locus YBR160W, strain CDC28, active compounds read low 0.982 | locus YDL017W, strain CDC7, active compounds read low 0.982 | locus YDL028C, strain MPS1, active compounds read low 0.976 | locus YDL101C, strain DUN1, active compounds read low 0.981 | locus YDL108W, strain KIN28, active compounds read low 0.98 | locus YDL132W, strain cdc53, active compounds read low 0.973 | locus YDL214C, strain PRR2, active compounds read low 1.02 | locus YDR052C, strain DBF4, active compounds read low 0.983 | locus YDR054C, strain cdc34, active compounds read low 0.977 | locus YDR226W, strain ADK1, active compounds read low 0.978 | locus YDR477W, strain SNF1, active compounds read low 1.02 | locus YER123W, strain YCK3, active compounds read low 1 | locus YER133W, strain GLC7, active compounds read low 1.02 | locus YFL009W, strain cdc4, active compounds read low 0.967 | locus YFL029C, strain CAK1, active compounds read low 0.978 | locus YFR003C, strain YPI1, active compounds read low 0.981 | locus YFR019W, strain FAB1, active compounds read low 0.99 | locus YFR028C, strain CDC14, active compounds read low 0.981 | locus YGR040W, strain KSS1, active compounds read low 1.03 | locus YGR052W, strain FMP48, active compounds read low 1.06 | locus YGR092W, strain DBF2, active compounds read low 0.994 | locus YHR030C, strain SLT2, active compounds read low 0.951 | locus YHR079C, strain IRE1, active compounds read low 0.987 | locus YHR082C, strain KSP1, active compounds read low 1.15 | locus YHR205W, strain SCH9, active compounds read low 0.912 | locus YIL147C, strain SLN1, active compounds read low 0.975 | locus YJL095W, strain BCK1, active compounds read low 0.96 | locus YJL128C, strain PBS2, active compounds read low 0.925 | locus YJL157C, strain FAR1, active compounds read low 1.01 | locus YJR016C, strain ILV3, active compounds read low 0.985 | locus YJR066W, strain TOR1 (second series), active compounds read low 1.02 | locus YJR066W, strain TOR1, active compounds read low 1.11 | locus YKL048C, strain ELM1, active compounds read low 1 | locus YKL067W, strain YNK1, active compounds read low 1 | locus YKL101W, strain HSL1, active compounds read low 0.994 | locus YKL193C, strain SDS22, active compounds read low 0.971 | locus YKL203C, strain TOR2, active compounds read low 1.08 | locus YLR113W, strain HOG1, active compounds read low 0.953 | locus YLR133W, strain CKI1, active compounds read low 1 | locus YLR403W, strain SFP1, active compounds read low 0.964 | locus YML070W, strain DAK1, active compounds read low 1.02 | locus YMR001C, strain CDC5, active compounds read low 0.98 | locus YMR205C, strain PFK2 (second series), active compounds read low 0.995 | locus YMR277W, strain FCP1, active compounds read low 0.982 | locus YNL006W, strain LST8, active compounds read low 0.984 | locus YNL020C, strain ARK1, active compounds read low 1.01 | locus YNL161W, strain CBK1, active compounds read low 0.981 | locus YNL183C, strain NPR1, active compounds read low 1.14 | locus YNL207W, strain RIO2, active compounds read low 0.98 | locus YNL222W, strain SSU72, active compounds read low 0.983 | locus YNL307C, strain MCK1 (second series), active compounds read low 0.999 | locus YOL078W, strain AVO1, active compounds read low 0.975 | locus YOL136C, strain PFK27, active compounds read low 1 | locus YOR061W, strain CKA2, active compounds read low 0.99 | locus YOR119C, strain RIO1, active compounds read low 1.08 | locus YOR231W, strain MKK1, active compounds read low 1.06 | locus YOR329C, strain SCD5, active compounds read low 0.985 | locus YPL031C, strain PHO85, active compounds read low 1.01 | locus YPL153C, strain RAD53, active compounds read low 1.01 | locus YPL204W, strain HRR25, active compounds read low 1.02 | locus YPL209C, strain IPL1, active compounds read low 0.979 | locus YPL256C, strain CLN2, active compounds read low 0.987 | locus YPR025C, strain CCL1, active compounds read low 0.977 | locus YPR106W, strain ISR1, active compounds read low 0.986 | locus YPR111W, strain DBF20, active compounds read low 0.978 | strain NNK1, active compounds read low 0.983 | strain TSCII, active compounds read low 0.985
